# Assay results published in PubChem BioAssay (NCATS).
# Inconclusive results are not listed. Where a call stands in place of a potency, no number is given. A number with no mark means an inactive call. Active and inactive are the calls of the source. Calls follow the shape of the dose curve; as a rule, active = well fitted curve in the direction sought with a large enough effect; inconclusive = small, poorly fitted or top-dose-only effect, or another doubt; inactive = no such curve, though single readings can be large; an effect the other way counts as inactive or inconclusive.
# Legend:
# [1] = Tertiary RLuc qRT-PCR qHTS assay for Zika virus inhibitors (AID 1347169); also: nearly all actives have a fitted effect of over 55% in size; also: potency is read from the fitted curve at half-maximal effect; as to activity change, negative = inhibition: top concentration of the series differs between compounds
# Outline: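 Orthogonal cell-based readout: luminescence measured 1-1.5 hrs after adding live-cell Renilla substrate to Vero cells that had been infected with ZIKV-RLuc (MOI 1-2) post-compound, incubated 48-72 hrs at 37 degrees C.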
# [2] = HepG2 cells viability qHTS for Zika virus inhibitors (AID 1347168)
# Outline: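 Cells seeded at 2.5 x 10^5 cells/mL in DMEM with 4% FBS and attached overnight at 37 degrees C, then exposed to compound for 24 to 48 hours. Viability read as ATP content by CellTiter Glo luminescence.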
# [3] = OV-KATE Cancer Cell Toxicity qHTS against the NCATS CANVASS Library (AID 1347345)
# Outline: (§1)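 1000 cells/well seeded and rested 4 h at 37 °C before pin transfer of compounds in an 11-pnt series. Exposure 72 h at 37 °C/5% CO2; viability by CellTiter-Glo luminescence after 15 min at room temperature.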
# [4] = HPAF-II Cancer Cell Toxicity qHTS against the NCATS CANVASS Library (AID 1347346); also: nearly all actives have a fitted effect of over 55% in size
# Outline: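 HPAF-II cells were seeded at 1000 cells/well, allowed to settle for 4 h at 37 degrees C, then exposed to compounds in an 11-point series for 72 h. Viability was read by CellTiter-Glo luminescence.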
# [5] = UWB1.289 Cancer Cell Toxicity qHTS against the NCATS CANVASS Library (AID 1347347); also: nearly all actives have a fitted effect of over 60% in size
# Outline: as §1
# [6] = OV-SAHO Cancer Cell Toxicity qHTS against the NCATS CANVASS Library (AID 1347348); also: nearly all actives have a fitted effect of over 55% in size
# Outline: as §1
# [7] = Panc-1005 Cancer Cell Toxicity qHTS against the NCATS CANVASS Library (AID 1347349); also: nearly all actives have a fitted effect of over 60% in size
# Outline: as §1
# [8] = SW1088 Cancer Cell Toxicity qHTS against the NCATS CANVASS Library (AID 1347350); settings: SW1088 viability, CellTiter-Glo luminescence, 72 h; at 38.3 µM (top of the series); also: nearly all actives have a fitted effect of over 75% in size
# Outline: as §1
# [9] = U-118MG Cancer Cell Toxicity qHTS against the NCATS CANVASS Library (AID 1347351); settings: outcome: dose series up to 38.3 µM
# Text: (§2) Natural products and their derivatives continue to be wellsprings of nascent therapeutic potential. However, many laboratories have limited resources for biological evaluation, leaving their previously isolated or synthesized compounds largely or completely untested. To address this issue, the Canvass library of natural products was assembled (https://tripod.nih.gov/canvass), in collaboration with academic and industry researchers, for quantitative high-throughput screening (qHTS) across a diverse set of cell-based and biochemical assays. The pure (>85% purity by liquid chromatography/mass spectrometry [LC/MS]) Canvass library of 346 natural products were submitted by 45 academic laboratories and companies around the world. We collected pure natural products to circumvent deconvolution and structure elucidation due to time and resource limitations. The library was formatted into 1536-well plates and evaluated in 50 qHTS (in an 11-pnt concentration series) bioassays with broad scope of disease-relevant mechanisms. The resulting data set from 50 different assays was then systematically analyzed to identify overall trends and specific natural products with interesting biological activities. Reported herein are the results of each individual qHTS and their corresponding assay protocol. National Center for Advancing Translational Sciences (NCATS), Rockville, MD National Institute of Health (NIH), Bethesda, Maryland
# (§3) Cancer Cell Toxicity protocol for cell lines COV-362, OV-KATE, OV-SAHO, UWB1.289, UWB1.289-WTBRCA1, HEK-293, HPAF-II, Panc-1005, SW1088, or U-118MG. 1. In a 1536 well, white solid bottom tissue culture plates (Corning 7494), corresponding cells (COV-362, OV-KATE, OV-SAHO, UWB1.289, UWB1.289-WTBRCA1, HEK-293, HPAF-II, Panc-1005, SW1088, or U-118MG) were dispensed in each well at a final concentration of 1000 cells / well (6uL volume) using the Multidrop Combi (Thermo Fisher Scientific) dispenser. 2. […] Luminescence signal was acquired via the ViewLux plate reader (PerkinElmer) using a clear filter, 2 second exposure and 2x binning settings.
# [10] = COV-362 Cancer Cell Toxicity qHTS against the NCATS CANVASS Library (AID 1347352)
# Text: as §2
# as §3, with “Toxicity” for “Toxicity protocol for cell lines”, “and U-118MG-screen protocol.” for “or U-118MG.”
smiles,measurement,setting,value
O=C(O)c1c(Cl)c(Cl)c(Cl)c(Cl)c1-c1c2cc(I)c(=O)c(I)c-2oc2c(I)c(O)c(I)cc12,Potency,[1],inactive
CC(=O)Nc1ccc([C@H](C)C(=O)Nc2ncc(C(C)C)s2)cc1,outcome,[2],inactive
same,Potency,[1],1040 nM (active)
COC(=O)[C@@H]1[C@H]2C[C@H]3c4[nH]c5ccccc5c4CCN3C[C@@H]2CC[C@@H]1O,outcome,[3],inactive
same,outcome,[4],inactive
same,outcome,[5],inactive
same,outcome,[6],inactive
same,outcome,[7],inactive
same,outcome,[8],inactive
same,outcome,[9],inactive
same,outcome,[10],inactive
NC(=O)c1ccc2nc(-c3ccc(Oc4ccc(Cl)cc4)cc3)[nH]c2c1,outcome,[2],inactive
CS(=O)c1ccc(-c2nc(-c3ccc(F)cc3)c(-c3ccncc3)[nH]2)cc1 (stereo not drawn),outcome,[2],inactive
Cc1cc(OCCCc2c(C(=O)O)n(Cc3cccnc3)c3c(-c4c(COc5ccc(N6CCN([S+](C)(=O)[O-])CC6)cc5)nn(C)c4C)cccc23)cc(C)c1Cl,outcome,[2],inactive
C[C@H](NC(=O)C(=O)Nc1ccccc1C(C)(C)C)C(=O)N[C@@H](CC(=O)O)C(=O)COc1c(F)c(F)cc(F)c1F,outcome,[2],inactive
same,Potency,[1],inactive
CC1CCC(C(=O)N(c2cc(C#CC(C)(C)C)sc2C(=O)O)C2CCC(O)CC2)CC1 (stereo not drawn),outcome,[2],inactive
O=c1cc(-c2ccccc2)oc2cc(O)c(O)c(O)c12,outcome,[2],inactive
same,Potency,[1],inactive
same,outcome,[3],inactive
same,outcome,[4],inactive
same,outcome,[6],inactive
same,outcome,[7],inactive
same,outcome,[9],inactive
same,outcome,[10],inactive
CN(C)c1cc(NC(=O)CNC(C)(C)C)c(O)c2c1C[C@@H]1C[C@H]3[C@H](N(C)C)C(=O)C(C(N)=O)=C(O)[C@@]3(O)C(=O)C1=C2O,outcome,[2],inactive
same,Potency,[1],inactive
O=c1c(O)c(-c2ccc(O)cc2)oc2cc(O)cc(O)c12,"activity change, negative = inhibition",[1],13.5% [at 0.997 µM]
